Data: PubChem BioAssay (NCATS)
Records with an inconclusive call do not appear. Calls of active or inactive are those of the source. Calls come from the whole dose curve; as a rule, active = well fitted curve in the direction sought with a large enough effect; inconclusive = small, poorly fitted or top-dose-only effect, or another doubt; inactive = no such curve, though single readings can be large; an effect the other way counts as inactive or inconclusive.

Tests used:
[1] = target: Rap guanine nucleotide exchange factor 3 (Homo sapiens) (UniProt O95398); assay: Confirmatory qHTS for antagonist of cAMP-regulated guanine nucleotide exchange factor 3 (EPAC1) (AID 1645880); note: nearly all actives have a fitted effect of over 55% in size; note: potency is the fitted concentration of half-maximal effect
Chain of Rap guanine nucleotide exchange factor 3 (Homo sapiens) (O95398 whole entry, looked up): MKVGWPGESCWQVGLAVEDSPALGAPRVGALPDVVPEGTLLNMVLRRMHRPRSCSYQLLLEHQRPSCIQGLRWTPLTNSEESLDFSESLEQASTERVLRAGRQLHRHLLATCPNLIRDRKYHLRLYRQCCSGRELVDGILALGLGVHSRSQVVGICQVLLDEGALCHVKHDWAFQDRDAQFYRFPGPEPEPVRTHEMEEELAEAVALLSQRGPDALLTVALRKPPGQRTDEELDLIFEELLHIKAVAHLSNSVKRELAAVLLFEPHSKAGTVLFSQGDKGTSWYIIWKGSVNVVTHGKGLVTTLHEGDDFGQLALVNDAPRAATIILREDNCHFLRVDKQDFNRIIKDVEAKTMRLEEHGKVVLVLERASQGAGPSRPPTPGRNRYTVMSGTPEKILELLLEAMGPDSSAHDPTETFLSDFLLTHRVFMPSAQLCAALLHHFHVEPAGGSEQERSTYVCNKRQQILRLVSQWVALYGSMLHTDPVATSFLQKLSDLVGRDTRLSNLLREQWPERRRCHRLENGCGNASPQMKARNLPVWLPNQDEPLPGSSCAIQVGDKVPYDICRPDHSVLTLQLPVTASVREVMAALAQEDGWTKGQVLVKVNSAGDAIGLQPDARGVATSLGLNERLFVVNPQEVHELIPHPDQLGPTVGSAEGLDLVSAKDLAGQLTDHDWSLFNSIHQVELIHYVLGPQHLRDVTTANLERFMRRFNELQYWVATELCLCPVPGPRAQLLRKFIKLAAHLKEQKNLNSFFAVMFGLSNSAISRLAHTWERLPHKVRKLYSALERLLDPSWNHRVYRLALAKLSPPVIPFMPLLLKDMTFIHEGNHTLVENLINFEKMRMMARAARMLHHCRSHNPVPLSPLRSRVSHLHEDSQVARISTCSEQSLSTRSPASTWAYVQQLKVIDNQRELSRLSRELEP
How it was run: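 Released BODIPY-GDP fluoresces less than Rap1-bound BODIPY-GDP; the signal is followed at 480/540 nm at 5-min intervals over 30 min, after 5 min at room temperature. Reactions contain 100 nM EPAC1, 250 nM RAP1B-BODIPY-GDP and 50 uM GDP; results are normalized to ATA and DMSO.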

[2] = target: Rap guanine nucleotide exchange factor 3 (Homo sapiens) (UniProt O95398); assay: Confirmatory qHTS for agonist of cAMP-regulated guanine nucleotide exchange factor 3 (EPAC1) (AID 1645881);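 note: EPAC1 catalysed release of BODIPY-GDP from Rap1B seen as fluorescence loss; 100% = effect of cAMP agonist control; nearly all actives have a fitted effect of over 75% in size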
[3] = target: Rap guanine nucleotide exchange factor 4 (Homo sapiens) (UniProt Q8WZA2); assay: Confirmatory qHTS for agonist of cAMP-regulated guanine nucleotide exchange factor 4 (EPAC2) (AID 1645884);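 note: nucleotide exchange releases bodipy-GDP from Rap1 and this lowers its fluorescence; % is set by controls: 0 for no effect and ±100 for the full control effect; nearly all actives have a fitted effect of over 65% in size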
Chain of Rap guanine nucleotide exchange factor 4 (Homo sapiens) (Q8WZA2 whole entry, looked up): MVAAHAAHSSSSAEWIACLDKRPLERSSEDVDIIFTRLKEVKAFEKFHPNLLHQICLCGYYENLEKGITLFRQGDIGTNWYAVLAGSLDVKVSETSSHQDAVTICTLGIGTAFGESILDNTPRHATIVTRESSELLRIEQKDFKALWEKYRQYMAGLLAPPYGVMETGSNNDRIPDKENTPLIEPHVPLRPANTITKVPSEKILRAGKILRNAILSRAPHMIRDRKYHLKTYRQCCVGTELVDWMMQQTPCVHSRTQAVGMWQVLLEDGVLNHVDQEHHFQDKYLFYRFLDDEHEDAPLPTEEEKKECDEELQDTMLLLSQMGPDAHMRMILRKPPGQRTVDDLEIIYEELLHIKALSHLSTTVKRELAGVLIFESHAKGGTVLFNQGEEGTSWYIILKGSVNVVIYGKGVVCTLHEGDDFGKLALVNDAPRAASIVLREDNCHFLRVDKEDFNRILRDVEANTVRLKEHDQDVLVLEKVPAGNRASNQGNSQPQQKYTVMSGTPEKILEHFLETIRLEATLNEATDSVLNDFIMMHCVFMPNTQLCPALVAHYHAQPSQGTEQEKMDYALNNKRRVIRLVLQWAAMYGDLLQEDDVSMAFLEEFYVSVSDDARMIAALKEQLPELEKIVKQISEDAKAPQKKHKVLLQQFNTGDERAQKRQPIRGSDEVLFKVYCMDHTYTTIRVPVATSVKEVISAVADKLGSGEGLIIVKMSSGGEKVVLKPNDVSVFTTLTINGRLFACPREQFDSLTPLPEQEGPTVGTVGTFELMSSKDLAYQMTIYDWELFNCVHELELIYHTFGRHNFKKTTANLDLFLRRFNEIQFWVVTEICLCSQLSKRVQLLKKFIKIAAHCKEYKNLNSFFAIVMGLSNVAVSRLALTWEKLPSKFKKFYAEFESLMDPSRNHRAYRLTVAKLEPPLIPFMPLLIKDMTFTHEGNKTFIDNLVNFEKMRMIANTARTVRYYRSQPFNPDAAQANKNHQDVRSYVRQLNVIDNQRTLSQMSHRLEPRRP

[4] = target: Rap guanine nucleotide exchange factor 4 (Homo sapiens) (UniProt Q8WZA2); assay: Confirmatory qHTS for antagonist of cAMP-regulated guanine nucleotide exchange factor 4 (EPAC2) (AID 1645885); note: nearly all actives have a fitted effect of over 25% in size; note: potency is the fitted concentration of half-maximal effect; for activity change, negative = inhibition: % is set by controls: 0 for no effect and ±100 for the full control effect
[5] = target: Rap guanine nucleotide exchange factor 3 (Homo sapiens) (UniProt O95398); assay: Counterscreen qHTS for antagonist of cAMP-regulated guanine nucleotide exchange factor 3 (EPAC1) (AID 1645888); note: % of control where 0% means no effect
How it was run: (§1)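 Measured: fluorescence of BODIPY-GDP bound to Rap1B, which falls as exchange proceeds. Conditions include 50 uM competing GDP, 5 and 30 min reads, and a later cAMP challenge for antagonist detection.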

[6] = target: Rap guanine nucleotide exchange factor 3 (Homo sapiens) (UniProt O95398); assay: Counterscreen qHTS for agonist of cAMP-regulated guanine nucleotide exchange factor 3 (EPAC1) (AID 1645889); note: nearly all actives have a fitted effect of over 40% in size; note: potency is the fitted concentration of half-maximal effect; for activation: % of control where 0% means no effect
How it was run: as §1

CN(Cc1ccccc1F)c1nc(-c2cccs2)nc2ccccc12
inactive: Potency [1] | Potency [2] | activation [3] 0% [at 17.1 µM, percent relative to cAMP agonist control] | Potency [4] | activity change, negative = inhibition [5] -18.6% [at 30.8 µM] | activation [6] 4.35% [at 30.8 µM]

CCc1ccc(-c2nc(CS(=O)CC(=O)NCc3cccnc3)c(C)o2)cc1 (stereo not given)
inactive: Potency [1] | Potency [2] | Potency [3] | Potency [4] | Potency [5] | Potency [6]

CC(C)(C)c1nc(-c2ccccc2)nc2c1OCCC2
inactive: Potency [1] | Potency [2] | Potency [3] | Potency [4] | Potency [5] | Potency [6]

O=S(=O)(NCc1ccccc1)c1ccc(S(=O)(=O)N(Cc2cccs2)CC2CCCO2)cc1 (stereo not given)
inactive: Potency [1] | Potency [2] | Potency [3] | Potency [4] | Potency [5] | Potency [6]

CO/N=C(/COc1ccc(F)cc1)c1ccc(OC)cc1
inactive: Potency [1] | Potency [2] | activation [3] -0.137% [at 17.1 µM, percent relative to cAMP agonist control] | Potency [4] | activity change, negative = inhibition [5] -12% [at 30.8 µM] | activation [6] 2.57% [at 30.8 µM]

O=S(=O)(Nc1nccs1)c1ccc(NCc2cc(Br)cc(Br)c2O)cc1
inactive: Potency [2] | activation [3] -0.584% [at 17.1 µM, percent relative to cAMP agonist control] | activity change, negative = inhibition [5] 9.07% [at 30.8 µM] | activation [6] 31.2% [at 30.8 µM]
active: Potency [1] 56.2 µM | Potency [4] 1.51 µM

CC(C)CC1C(=O)N(Cc2cn(CCC3OCCCO3)nn2)CCS(=O)(=O)N1Cc1ccc(-c2ccccc2)cc1 (stereo not given)
inactive: Potency [1] | Potency [2] | Potency [3] | Potency [4] | Potency [5] | Potency [6]

O=S(=O)(NCc1cn2ccsc2n1)c1cccs1
inactive: Potency [1] | Potency [2] | activation [3] 0% [at 17.1 µM, percent relative to cAMP agonist control] | Potency [4] | activity change, negative = inhibition [5] -13.2% [at 30.8 µM] | activation [6] 3.73% [at 30.8 µM]

c1ccc(-c2nc(C3CCCCC3)c3ccccc3n2)cc1
inactive: Potency [1] | Potency [2] | activation [3] 3.01% [at 17.1 µM, percent relative to cAMP agonist control] | Potency [4] | activity change, negative = inhibition [5] -1.41% [at 30.8 µM] | activation [6] 34% [at 30.8 µM]

CCOC(=O)c1c(/N=C/C2=C(O)CC(C)(C)CC2=O)sc(C)c1C
inactive: Potency [1] | Potency [2] | activation [3] 5.64% [at 17.1 µM, percent relative to cAMP agonist control] | Potency [4] | activity change, negative = inhibition [5] -9.9% [at 30.8 µM] | activation [6] 1.97% [at 30.8 µM]

CCCN(CC(=O)Nc1ccccc1C)C(=O)C1CCN(S(=O)(=O)c2ccccc2C(F)(F)F)CC1
inactive: Potency [1] | Potency [2] | Potency [3] | Potency [4] | Potency [5] | Potency [6]

COc1ccc(-c2oc3cccnc3c2C#CCO)cc1
inactive: Potency [1] | Potency [2] | Potency [3] | Potency [4] | Potency [5] | Potency [6]

CC(C)(C(=O)N1CCC1(C)C(=O)NS(=O)(=O)c1ccccc1Cl)c1ccccc1 (stereo not given)
inactive: Potency [1] | Potency [2] | activation [3] 3.96% [at 17.1 µM, percent relative to cAMP agonist control] | Potency [4] | activity change, negative = inhibition [5] 0.723% [at 30.8 µM] | activation [6] 1.99% [at 30.8 µM]

COC(=O)c1cc2sccc2n1Cc1ccc(F)cc1
inactive: Potency [1] | Potency [2] | Potency [3] | Potency [4] | Potency [5] | Potency [6]

CN(C)c1ccc(/C=C/c2nc3ccccc3c(=O)n2-c2ccc(C(=O)O)cc2)cc1
active: Potency [1] 75.7 µM | Potency [4] 67.5 µM | Potency [6] 39.8 µM
inactive: Potency [2] | Potency [3] | Potency [5]

COc1cc2ccccc2cc1C(=O)N1CCc2ccccc21
inactive: Potency [1] | Potency [2] | Potency [3] | Potency [5] | Potency [6]
active: Potency [4] 7.57 µM

COc1nc(C)cc(C)c1S(=O)(=O)c1ccccc1C
inactive: Potency [1] | Potency [2] | Potency [3] | Potency [4] | Potency [5] | Potency [6]

CC1(C(=O)NS(=O)(=O)c2ccc(C#N)cc2)CCN1C(=O)C1(c2ccccc2)CCCC1 (stereo not given)
inactive: Potency [2] | Potency [3] | Potency [5] | Potency [6]
active: Potency [1] 37.9 µM | Potency [4] 33.8 µM

COc1ccc(OC)c(/C=C2\SC(=S)N(NS(=O)(=O)c3ccccc3)C2=O)c1
inactive: Potency [2] | Potency [3] | Potency [5] | Potency [6]
active: Potency [1] 23.9 µM | Potency [4] 33.8 µM

CCOC(=O)C1CCCN(c2c(NCCN3CCCCC3C)c(=O)c2=O)C1 (stereo not given)
inactive: Potency [1] | Potency [2] | Potency [3] | Potency [4] | Potency [5] | Potency [6]

Cc1ccc(C2=NOC(=O)/C2=C\c2ccc(C)o2)cc1
active: Potency [1] 75.7 µM
inactive: Potency [2] | Potency [3] | Potency [4] | Potency [5] | Potency [6]

CC(C)CS(=O)(=O)C1=NN2C(=N)/C(=C\c3ccc(OC(=O)c4ccco4)cc3)C(=O)N=C2S1
inactive: Potency [2] | Potency [3] | Potency [4] | Potency [5] | Potency [6]
active: Potency [1] 37.9 µM

COC(=O)c1sc(-c2ccc(C(C)(C)C)cc2)cc1NC(=O)c1ccccc1C(=O)O
active: Potency [1] 50.1 µM
inactive: Potency [2] | activation [3] 5.26% [at 17.1 µM, percent relative to cAMP agonist control] | Potency [4] | activity change, negative = inhibition [5] -19.7% [at 30.8 µM] | activation [6] 9.25% [at 30.8 µM]

CCOc1cc(/C=N/NC(=O)c2ccc3c(c2)OCCO3)cc(Br)c1O
inactive: Potency [2] | Potency [3] | Potency [4] | Potency [5] | Potency [6]
active: Potency [1] 30.1 µM

O=C(O)c1ccc(/C=N/N2CCN(Cc3cccc4ccccc34)CC2)cc1
inactive: Potency [1] | Potency [2] | activation [3] 4.54% [at 17.1 µM, percent relative to cAMP agonist control] | Potency [4] | activity change, negative = inhibition [5] -6.71% [at 30.8 µM] | activation [6] 4.41% [at 30.8 µM]

COc1cccc(OCCOc2ccc(/C=C3\C(=N)N4N=C(S(C)(=O)=O)SC4=NC3=O)cc2OC)c1
active: Potency [1] 37.9 µM
inactive: Potency [2] | Potency [3] | Potency [4] | Potency [5] | Potency [6]

O=C(COC(=O)c1ccc2c(c1)OCO2)NC1CCS(=O)(=O)C1 (stereo not given)
inactive: Potency [1] | Potency [2] | Potency [3] | Potency [4] | Potency [5] | Potency [6]

COc1cc(/C=C2\SC(=O)N(c3ccccc3Cl)C2=O)cc([N+](=O)[O-])c1O
active: Potency [1] 47.8 µM | Potency [4] 42.6 µM
inactive: Potency [2] | Potency [3] | Potency [5] | Potency [6]

Cc1ccc(C)c(NC(=O)CN(C)C(=O)c2cccc(S(=O)(=O)N3CCCC3)c2)c1
inactive: Potency [1] | Potency [2] | Potency [3] | Potency [4] | Potency [5] | Potency [6]

CCc1nc(C)cn1S(=O)(=O)c1cc(C)c(OC)cc1C
inactive: Potency [1] | Potency [2] | Potency [3] | Potency [4] | Potency [5] | Potency [6]

CN1C(=O)C2(C(C#N)=C(N)N(c3cc(Cl)cc(Cl)c3)C3=C2C(=O)CC(C)(C)C3)c2ccccc21 (stereo not given)
inactive: Potency [1] | Potency [2] | Potency [3] | Potency [4] | Potency [5] | Potency [6]

COc1ccc(N2CCN(C(=O)COC(=O)COc3cc(C)cc(C)c3)CC2)cc1
inactive: Potency [1] | Potency [2] | activation [3] 0.676% [at 17.1 µM, percent relative to cAMP agonist control] | Potency [4] | activity change, negative = inhibition [5] -19.2% [at 30.8 µM] | activation [6] -0.0753% [at 30.8 µM]

O=[N+]([O-])c1cc([N+](=O)[O-])c2oc(-c3ccccc3)c(Br)c2c1O
active: Potency [1] 2.69 µM | Potency [4] 3.01 µM
inactive: Potency [2] | Potency [3] | Potency [5] | Potency [6]

CCC(Oc1ccccc1)C(=O)Nc1cc(Cl)ccc1-n1cncn1 (stereo not given)
active: Potency [4] 47.8 µM
inactive: Potency [1] | Potency [2] | Potency [3] | Potency [5] | Potency [6]

COc1ccc(/C=C(\NC(=O)c2cccs2)C(=O)Nc2ccc(C)cc2)cc1OC
active: Potency [1] 47.8 µM
inactive: Potency [2] | Potency [3] | Potency [4] | Potency [5] | Potency [6]
